HT1080NT lethal: kills 2HG-producing HT-1080-NT fibrosarcoma cells; Potency, µM (highest dose often 46.1 µM), without a hit: at the top dose activity, negative = less viability, usual class: cytotoxic; hit rate 1.6% among 360,000; HT-1080-NT fibrosarcoma viability, CellTiter-Glo ATP luminescence, 48 h; AID 686970;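 note: NT is the 2HG producing partner of a matched IDH1 knockdown line; potency is the fitted concentration of half-maximal effect; 0% = DMSO-treated cells and -100% = media-only wells without cells; nearly all actives have a fitted effect of over 55% in size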
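Luminescent CellTiter-Glo readout after 48 hours of compound exposure at 37 degrees C defined viability of HT-1080-NT cells. Activity was normalized to DMSO wells and cell-free media wells; concentration-response curves were fitted and assigned curve classes.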
IL1B secr inh: inhibitors of inflammasome signaling (IL-1 beta secretion); AID 743279; activity change, % at 57.5 µM; hit rate 4.7% among 360,000; THP-1 LPS/ATP IL-1B secretion, AlphaLISA, 16 h; hits give low values; in the data active = activity change below about -50%; inconclusive = mostly about -30% to -49%
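THP-1 cells pretreated 1 hr with compounds (up to 57.5 uM final), then stimulated with LPS (250 ng/mL final) plus ATP (1.25 mM final); secreted IL-1B measured by AlphaLISA after 16 hr, decreased signal indicating inhibition.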
HT1080 IDH1KD tx: kills HT-1080 cells with IDH1 knockdown. HT-1080 IDH1 knockdown viability, ATP luminescence, 48 h. Potency, µM (doses to about 46.1 µM), without a hit: top-dose activity, negative = toxicity, hits mostly cytotoxic. hit rate 2% among 360,000. AID 686971;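 note: potency is the fitted concentration of half-maximal effect; 0% = DMSO wells and -100% = cell-free medium wells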
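Luminescent ATP read-out (CellTiter-Glo, 10 min at room temperature) after 48 h compound exposure at 37 °C gave viability of IDH1-knockdown HT-1080 cells. Activity was normalised to DMSO and cell-free wells, then fitted as concentration-response curves.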
ALOX12 inh: ALOX12 (human) lipoxygenase inhibition; P18054; purified 12hLO, xylenol orange hydroperoxide absorbance; Potency, µM (doses to about 108 µM), for inactives: top-dose activity change, negative = inhibition, usual class: inhibitors; hit rate 1.1% among 580,000; note: potency is the fitted concentration of half-maximal effect
Target sequence (P18054 whole entry, looked up): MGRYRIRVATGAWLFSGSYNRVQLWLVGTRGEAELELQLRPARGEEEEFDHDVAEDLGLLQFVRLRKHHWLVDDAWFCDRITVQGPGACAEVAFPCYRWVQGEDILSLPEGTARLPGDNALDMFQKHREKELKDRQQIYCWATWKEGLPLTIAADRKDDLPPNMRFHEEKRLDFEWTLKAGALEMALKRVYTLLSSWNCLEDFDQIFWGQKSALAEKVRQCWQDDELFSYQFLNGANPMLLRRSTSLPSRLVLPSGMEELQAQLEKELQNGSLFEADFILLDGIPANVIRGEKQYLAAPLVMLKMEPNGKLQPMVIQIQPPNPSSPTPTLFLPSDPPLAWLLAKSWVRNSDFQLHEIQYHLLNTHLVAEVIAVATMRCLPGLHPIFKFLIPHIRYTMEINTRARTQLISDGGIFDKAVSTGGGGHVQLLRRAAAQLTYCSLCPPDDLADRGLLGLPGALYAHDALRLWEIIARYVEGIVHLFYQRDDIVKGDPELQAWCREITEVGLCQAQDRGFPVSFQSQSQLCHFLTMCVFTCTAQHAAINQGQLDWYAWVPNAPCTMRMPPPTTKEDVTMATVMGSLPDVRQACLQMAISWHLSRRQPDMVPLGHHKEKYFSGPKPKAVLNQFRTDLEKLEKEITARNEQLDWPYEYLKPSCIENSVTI
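Purified human 12hLO at 150 nM in 25 mM Hepes, 0.01% Triton X-100, pH 7.0, preincubated 15 min at room temperature with compound. Reaction started with 40 uM arachidonic acid, 30 min at room temperature. Hydroperoxide measured by Fe-xylenol orange, 573/405 nm absorbance ratio.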
TDP1 cell noCPT: qHTS for Inhibitors of human tyrosyl-DNA phosphodiesterase 1 (TDP1): qHTS in cells in absence of CPT; Potency, µM (series often up to 46.2 µM), inactives show top-dose activity change, negative = growth inhibition, most hits filed as inhibitors; hit rate 15% among 420,000; DT40 Tdp1-/- hTDP1 cells, no CPT, ATP luminescence, 48 h; note: potency is the fitted concentration of half-maximal effect; nearly all actives have a fitted effect of over 55% in size
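Stably hTDP1-transfected Tdp1-null chicken DT40 cells were treated with library compounds minus camptothecin and grown for at least 48 hr at 37 °C, after which cellular ATP was quantified by luminescence.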
DT40 TDP1 CPT: DT40-hTDP1 cell growth loss with CPT | AID 686979 | hit rate 12% among 420,000 | chicken DT40 Tdp1-/-;hTDP1 cells + 20 nM CPT, ATP luminescence, 48 h | Potency, µM (top dose mostly 46.2 µM), for the others: at the highest dose activity change, negative = growth inhibition, actives largely listed as inhibitors; note: potency is the fitted concentration of half-maximal effect; nearly all actives have a fitted effect of over 55% in size
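Chicken DT40 Tdp1-/- cells complemented with human TDP1, 400 cells/well, exposed to compounds plus 20 nM camptothecin for at least 48 h at 37 C; viability read as ATP content by CellTiter-Glo luminescence.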
Numbers without * were called inactive; ? = inconclusive; nt = no result given; ! = not active in a repeat. Many of the other results were omitted from the sample, so hits are more common in it than they were. Unless noted, calls come from the whole dose curve; as a rule, active = well fitted curve in the direction sought with a large enough effect; inconclusive = small, poorly fitted or top-dose-only effect, or another doubt; inactive = no such curve, though single readings can be large; an effect the other way counts as inactive or inconclusive. Unless noted, % is set by controls: 0 for no effect and ±100 for the full control effect.

SMILES	HT1080NT lethal	IL1B secr inh	HT1080 IDH1KD tx	ALOX12 inh	TDP1 cell noCPT	DT40 TDP1 CPT
COc1cccc(CN2CCC(Cc3ncc(C)n3Cc3ccccc3)C2)c1 (configuration not stated)	nt	nt	nt	81%	nt	nt
CN(CC(=O)Nc1cccc(F)c1)C(=O)c1cc(-c2ccccc2)nc2ccccc12	-9%	-24	-12%	-30%	?	?
CC(Cc1cccs1)N(Cc1ccccc1)C(=O)c1cccc(S(=O)(=O)N(C)C)c1 (configuration not stated)	nt	nt	nt	8%	nt	nt
CCCc1c(-c2cccc(F)c2)ncn1Cc1ccccc1OC	?	19	?	-17%	8.2µM*	9.2µM*
Cc1ccc(CN(C(=O)COc2ccc([N+](=O)[O-])cc2)c2ccccn2)o1	nt	nt	nt	-10%	?	-17%
O=C(CCc1nnc2ccc(NCc3ccc(Cl)cc3)nn12)NCc1ccc(Cl)cc1	nt	nt	nt	-28%	nt	nt
CCOC(=O)c1ccc(NC(=O)Nc2nc3ccccc3s2)cc1	-2%	-10	2%	-6%	?	?
COc1ccc2[nH]c(CNC(=O)C(c3ccc(F)cc3)N(C)C)cc2c1 (configuration not stated)	nt	nt	nt	0%	nt	nt
O=C(CCc1ncc(-c2c(F)cccc2F)o1)NCc1ccc2c(c1)OCO2	nt	nt	nt	-12%	nt	nt
CCC(C(=O)NCc1cccc(C)c1)n1nc(C)c2c(C)n(-c3ccccc3)nc2c1=O (configuration not stated)	-8%	3	-4%	-6%	?	?
CS(=O)(=O)Oc1ccc2c(=O)c(-c3ccccc3)coc2c1	nt	nt	nt	-55%	nt	nt
O=C(NCC(O)COc1ccc(C(F)(F)F)cc1)C1CCCC1 (configuration not stated)	nt	nt	nt	1%	nt	nt
c1ccc(COc2ccc(OCCCCN3CCCCC3)cc2)cc1	?	-58*	-21%	?	21µM*	29µM*
CCCOc1ccccc1C1CC(=O)NC(C)=C1C(=O)OCC(C)C (configuration not stated)	-13%	-11	?	?	16µM*	21µM*
Cn1cc(S(=O)(=O)N2CCCC2)cc1C(=O)Nc1ccc(C(F)(F)F)cc1	nt	nt	nt	0%	?	29µM*
COc1cc(NC(=O)CCCN2C(=O)CCn3nc(-c4cn(C)c5ccccc45)cc32)cc(OC)c1	nt	nt	nt	-21%	18µM*	?
COc1ccc(-n2nc([N+](=O)[O-])c(=NCc3cccnc3)n2O)cc1	1%	23	0%	-13%	?	16µM*
O=C(CCCSc1nc2ccccc2s1)NCc1ccc(F)cc1	nt	nt	nt	-9%	nt	nt
O=C1CN(S(=O)(=O)c2cccc(Cl)c2Cl)c2ccccc2N1	16%	-2	1%	-55%	-13%	-13%
CCSc1nnc(-c2ccc(C)cc2)c2ccccc12	-17%	-22	-20%	-5%	16µM*	?
Cc1ccc(Cl)cc1N1CCN(C(=O)C(C)n2ncn3cccc3c2=O)CC1 (configuration not stated)	3%	-23	-4%	32%	23µM*	18µM*
Cc1nc2ccccc2n1Cc1ccc(Cl)cc1	?	-14	?	23%	7.3µM*	10µM*!
COc1ccc(NC(NC(=O)c2ccc(OC)cc2)C(Cl)(Cl)Cl)cc1 (configuration not stated)	4%	-78*	-19%	?	?	?
COc1ccc(-c2nc3cc(NC(=O)COc4cccc(C)c4)ccc3o2)cc1	nt	nt	nt	-8%	nt	nt
